Compounds without any hit were thinned out: in the full panel of roughly 79,000, 15% have a hit. Unmarked numbers belong to inactive results. Active and inactive are the calls of the source. No stated cut-off is given here; in the data, active means growth inhibition above about 70%; inactive means the rest.

A short description of experiment [1]: NCI Yeast Anticancer Drug Screen. Data for the rad50 strain (AID 155).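 Further: 0% = growth of vehicle-only cultures of the same strain.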 As to conditions: S. cerevisiae rad50 strain growth inhibition, hits give high values. An outline of the steps:
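Readout: growth inhibition relative to vehicle-treated cultures. Compound exposure was carried out in a genetically defined yeast strain deficient in DNA damage repair.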

Experiment [2] is described as follows: NCI Yeast Anticancer Drug Screen. Data for the mec2-1 strain (AID 157). As to conditions: S. cerevisiae mec2-1 strain, hits give high values. An outline of the steps:
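mec2-1 yeast strain, carrying an alteration in DNA damage repair or cell cycle control, was exposed to compounds; growth inhibition was measured relative to vehicle-treated controls.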

Experiment [3] in a line: NCI Yeast Anticancer Drug Screen. Data for the sgs1 mgt1 strain (AID 161).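 Further: 0% = growth of cultures given vehicle only.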 As to conditions: S. cerevisiae sgs1 mgt1 strain, hits give high values. An outline of the steps: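 Yeast cells carrying a defined DNA-repair defect were exposed to test compounds. Growth inhibition was measured relative to vehicle-treated controls.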
Experiment [4] can be described thus: NCI Yeast Anticancer Drug Screen. Data for the cln2 rad14 strain (AID 165).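 Further: 0% = growth equal to vehicle treated cultures.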 The note with it: S. cerevisiae cln2 rad14 strain, hits give high values. In short, it runs like this: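 Yeast carrying cln2 and rad14 alterations (cell cycle control and DNA damage repair) were exposed to compounds. Growth inhibition was measured against vehicle-treated controls.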
Experiment [5] in a line: NCI Yeast Anticancer Drug Screen. Data for the bub3 strain (AID 167). The note with it: S. cerevisiae bub3 mutant strain, hits give high values. In short, it runs like this:
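Readout: yeast growth inhibition, expressed relative to vehicle-only wells. The test organism is a mutant strain from a panel with lesions in DNA repair or checkpoint genes.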

Experiment [6] in a line: NCI Yeast Anticancer Drug Screen. Data for the mlh1 rad18 strain (AID 175). The note with it: S. cerevisiae mlh1 rad18 strain growth inhibition, hits give high values. In short, it runs like this:
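Growth inhibition of the yeast strain was measured after compound exposure and expressed relative to vehicle-treated controls. The strain carries defined defects in DNA damage repair.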

[7] abbreviates: at 5.0 µM (retest, dose inferred, filed as 0.5).
[8] abbreviates: at 50.0 µM (retest, dose inferred, filed as 5.0).

With `ON=C1c2ccccc2-c2ccccc21`, the growth inhibition in experiment [1] (setting [7]) is 8%; in experiment [1] (setting [8]) it was 58%; in experiment [1] (at 50.0 µM), 54.2%; in experiment [2] (setting [7]) it was 2%; in experiment [2] (setting [8]), 21%; in experiment [2] (at 50.0 µM), -3.05%. Further, the growth inhibition in experiment [3] (setting [7]) was 2%; in experiment [3] (setting [8]), 30%; in experiment [3] (at 50.0 µM) it was 41.5%; in experiment [4] (setting [7]), -12%; in experiment [4] (setting [8]), -6%; in experiment [4] (at 50.0 µM) it was -68.6%. The growth inhibition in experiment [5] (setting [7]) is -4%; in experiment [5] (setting [8]), 9%; in experiment [5] (at 50.0 µM), 30.9%; in experiment [6] (setting [7]) it was 9%; in experiment [6] (setting [8]), 58%; in experiment [6] (at 50.0 µM) it was 71.7% (active).
As for `O=C(O)CCC(=O)c1ccc(C2CCCC2)c2ccccc12`, the growth inhibition in experiment [1] (setting [7]) was 1%; in experiment [1] (setting [8]) it was 28%; in experiment [1] (at 50.0 µM), 69.8%; in experiment [2] (setting [7]), -3%; in experiment [2] (setting [8]), 24%; in experiment [2] (at 50.0 µM) it was 78.8% (active). In addition, the growth inhibition in experiment [3] (setting [7]) was 3%; in experiment [3] (setting [8]), 34%; in experiment [3] (at 50.0 µM), 68.3%; in experiment [4] (setting [7]), -17%; in experiment [4] (setting [8]), 42%; in experiment [4] (at 50.0 µM) it was 72.7% (active). In addition, the growth inhibition is -13% in experiment [5] (setting [7]); 46% in experiment [5] (setting [8]); 70.3% (active) in experiment [5] (at 50.0 µM); -6% in experiment [6] (setting [7]); 11% in experiment [6] (setting [8]); 86.6% (active) in experiment [6] (at 50.0 µM).
As for `COc1ccc(C(=O)Cc2nc3nnc(NC(=O)Nc4ccc(Cl)cc4)n3nc2CC(=O)c2ccc(OC)cc2)cc1`, the growth inhibition in experiment [1] (setting [7]) is 2%; in experiment [1] (setting [8]) it was 96% (active); in experiment [1] (at 50.0 µM) it was 93.1% (active); in experiment [2] (setting [7]), 7%; in experiment [2] (setting [8]), 98% (active); in experiment [2] (at 50.0 µM) it was 94.9% (active). In addition, the growth inhibition is 1% in experiment [3] (setting [7]); 98% (active) in experiment [3] (setting [8]); 94.8% (active) in experiment [3] (at 50.0 µM); -1% in experiment [4] (setting [7]); 97% (active) in experiment [4] (setting [8]); 93.5% (active) in experiment [4] (at 50.0 µM). Also, the growth inhibition in experiment [5] (setting [7]) is 7%; in experiment [5] (setting [8]), 98% (active); in experiment [5] (at 50.0 µM), 96.2% (active); in experiment [6] (setting [7]), 4%; in experiment [6] (setting [8]), 97% (active); in experiment [6] (at 50.0 µM) it was 95.1% (active).
As for `Cc1ccc(-c2c3c(cc4cc(C)ccc24)C(=O)OC3=O)cc1`, the growth inhibition in experiment [1] (setting [7]) was 12%; in experiment [1] (setting [8]), 26%; in experiment [1] (at 50.0 µM), 14.8%; in experiment [2] (setting [7]), -2%; in experiment [2] (setting [8]), 12%; in experiment [2] (at 50.0 µM), 6.85%. The growth inhibition in experiment [3] (setting [7]) is -1%; in experiment [3] (setting [8]), 27%; in experiment [3] (at 50.0 µM), 17.9%; in experiment [4] (setting [7]), 4%; in experiment [4] (setting [8]) it was 6%; in experiment [4] (at 50.0 µM) it was 15.2%. Besides, the growth inhibition was 1% in experiment [5] (setting [7]); 4% in experiment [5] (setting [8]); 15.8% in experiment [5] (at 50.0 µM); -2% in experiment [6] (setting [7]); 25% in experiment [6] (setting [8]); 32.9% in experiment [6] (at 50.0 µM).
On to `CCOC(=O)c1cnc(SCc2ccc(Cl)cc2Cl)nc1Cl`, for which the growth inhibition in experiment [1] (setting [7]) was 1%; in experiment [1] (setting [8]) it was 47%; in experiment [1] (at 50.0 µM) it was 38.4%; in experiment [2] (setting [7]) it was 0%; in experiment [2] (setting [8]) it was 73% (active); in experiment [2] (at 50.0 µM), 54.6%. In addition, the growth inhibition in experiment [3] (setting [7]) is 16%; in experiment [3] (setting [8]), 66%; in experiment [3] (at 50.0 µM) it was 58.5%; in experiment [4] (setting [7]) it was -3%; in experiment [4] (setting [8]), 59%; in experiment [4] (at 50.0 µM), 71.8% (active). In addition, the growth inhibition in experiment [5] (setting [7]) is 0%; in experiment [5] (setting [8]), 54%; in experiment [5] (at 50.0 µM) it was 25.7%; in experiment [6] (setting [7]), 0%; in experiment [6] (setting [8]), 62%; in experiment [6] (at 50.0 µM), 65%.
On to `CCN(CC)c1ccc(N=Nc2ccc(-c3nc4cccn(C)c-4n3)cc2)cc1`, for which the growth inhibition was 8% in experiment [1] (setting [7]); 8% in experiment [1] (setting [8]); 80.2% (active) in experiment [1] (at 50.0 µM); -5% in experiment [2] (setting [7]); -5% in experiment [2] (setting [8]); 79.2% (active) in experiment [2] (at 50.0 µM). Besides, the growth inhibition in experiment [3] (setting [7]) was -13%; in experiment [3] (setting [8]) it was -13%; in experiment [3] (at 50.0 µM) it was 76.7% (active); in experiment [4] (setting [7]) it was -2%; in experiment [4] (setting [8]) it was -2%; in experiment [4] (at 50.0 µM), 80.2% (active). Besides, the growth inhibition in experiment [5] (setting [7]) is 9%; in experiment [5] (setting [8]), 9%; in experiment [5] (at 50.0 µM), 84.3% (active); in experiment [6] (setting [7]) it was -4%; in experiment [6] (setting [8]) it was -4%; in experiment [6] (at 50.0 µM) it was 82% (active).
As to `O=C(CC1(O)C(=O)Nc2c(Cl)cc(Cl)cc21)c1ccc(Br)cc1` (stereo not given), the growth inhibition in experiment [1] (setting [7]) was 3%; in experiment [1] (setting [8]) it was 3%; in experiment [1] (at 50.0 µM) it was 93.1% (active); in experiment [2] (setting [7]), -9%; in experiment [2] (setting [8]), -9%; in experiment [2] (at 50.0 µM), 92% (active). The growth inhibition was -23% in experiment [3] (setting [7]); -23% in experiment [3] (setting [8]); 92% (active) in experiment [3] (at 50.0 µM); -8% in experiment [4] (setting [7]); -8% in experiment [4] (setting [8]); 91.8% (active) in experiment [4] (at 50.0 µM). Further, the growth inhibition in experiment [5] (setting [7]) is 7%; in experiment [5] (setting [8]), 7%; in experiment [5] (at 50.0 µM), 94.3% (active); in experiment [6] (setting [7]), -1%; in experiment [6] (setting [8]) it was -1%; in experiment [6] (at 50.0 µM), 92.7% (active).
As for `CCN(CC)CCCNc1c(O)cc(C)c2sc3ccccc3c(=O)c12`, the growth inhibition in experiment [1] (setting [7]) is 17%; in experiment [1] (setting [8]), 98% (active); in experiment [1] (at 50.0 µM), 98.7% (active); in experiment [2] (setting [7]), 6%; in experiment [2] (setting [8]) it was 99% (active); in experiment [2] (at 50.0 µM) it was 99.2% (active). Besides, the growth inhibition is 4% in experiment [3] (setting [7]); 99% (active) in experiment [3] (setting [8]); 99% (active) in experiment [3] (at 50.0 µM); 12% in experiment [4] (setting [7]); 96% (active) in experiment [4] (setting [8]); 98.3% (active) in experiment [4] (at 50.0 µM). Besides, the growth inhibition in experiment [5] (setting [7]) was 14%; in experiment [5] (setting [8]) it was 95% (active); in experiment [5] (at 50.0 µM), 98.4% (active); in experiment [6] (setting [7]), 6%; in experiment [6] (setting [8]), 98% (active); in experiment [6] (at 50.0 µM), 98.8% (active).
In the case of `COc1cc(C2SC(N)=Nc3c2c(C)nn3C(=O)c2ccccc2O)cc(OC)c1OC` (stereo not given), the growth inhibition in experiment [1] (setting [7]) was -1%; in experiment [1] (setting [8]), 80% (active); in experiment [1] (at 50.0 µM), 52.5%; in experiment [2] (setting [7]) it was -10%; in experiment [2] (setting [8]), 71% (active); in experiment [2] (at 50.0 µM), 39.9%. Moreover, the growth inhibition in experiment [3] (setting [7]) was -5%; in experiment [3] (setting [8]) it was 75% (active); in experiment [3] (at 50.0 µM), 79.8% (active); in experiment [4] (setting [7]) it was 3%; in experiment [4] (setting [8]), 25%; in experiment [4] (at 50.0 µM), 56.4%. Also, the growth inhibition in experiment [5] (setting [7]) is -1%; in experiment [5] (setting [8]), 70% (active); in experiment [5] (at 50.0 µM), 79.1% (active); in experiment [6] (setting [7]) it was 6%; in experiment [6] (setting [8]) it was 86% (active); in experiment [6] (at 50.0 µM) it was 50.2%.
With `O=C(CCl)Oc1c(Br)cc(-c2ccccc2)cc1Br`, the growth inhibition was 32% in experiment [1] (setting [7]); 95% (active) in experiment [1] (setting [8]); 77.3% (active) in experiment [1] (at 50.0 µM); 42% in experiment [2] (setting [7]); 99% (active) in experiment [2] (setting [8]); 56.1% in experiment [2] (at 50.0 µM). In addition, the growth inhibition in experiment [3] (setting [7]) is 65%; in experiment [3] (setting [8]), 99% (active); in experiment [3] (at 50.0 µM) it was 88.8% (active); in experiment [4] (setting [7]), 57%; in experiment [4] (setting [8]) it was 97% (active); in experiment [4] (at 50.0 µM) it was 41.9%. The growth inhibition in experiment [5] (setting [7]) was 30%; in experiment [5] (setting [8]), 98% (active); in experiment [5] (at 50.0 µM), 16.9%; in experiment [6] (setting [7]), 73% (active); in experiment [6] (setting [8]), 95% (active); in experiment [6] (at 50.0 µM), 82.2% (active).

Values taken from PubChem BioAssay (NCI).
